LmPK inh: qHTS Assay for Inhibitors of Leishmania Mexicana Pyruvate Kinase (LmPK) | actives 0.37% (n = 290,000) | purified LmPK, Kinase-Glo ATP luminescence, 1 h | Potency, µM (titrated, usually from 57.5 µM), most hits filed as inhibitors | Q27686 | AID 1721, 2009
Target sequence (Q27686 whole entry, looked up): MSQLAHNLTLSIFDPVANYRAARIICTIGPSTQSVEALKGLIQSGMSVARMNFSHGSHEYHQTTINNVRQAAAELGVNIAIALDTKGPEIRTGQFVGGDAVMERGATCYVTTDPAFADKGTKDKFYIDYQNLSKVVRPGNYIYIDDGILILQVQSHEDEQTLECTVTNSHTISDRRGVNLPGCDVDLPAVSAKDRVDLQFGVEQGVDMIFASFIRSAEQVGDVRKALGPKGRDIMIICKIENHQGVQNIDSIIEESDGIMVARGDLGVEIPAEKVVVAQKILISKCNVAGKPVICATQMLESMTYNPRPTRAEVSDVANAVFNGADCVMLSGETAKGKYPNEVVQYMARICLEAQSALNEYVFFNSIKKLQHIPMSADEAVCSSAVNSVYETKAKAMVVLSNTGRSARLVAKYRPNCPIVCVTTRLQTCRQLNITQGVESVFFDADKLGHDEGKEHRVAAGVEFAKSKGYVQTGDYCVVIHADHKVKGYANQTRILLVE
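Kinase-Glo luminescence read after 1 h RT reaction of 0.1 nM LmPK with 0.5 mM PEP and 0.1 mM ADP. Activity scaled between uninhibited and enzyme-free controls.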
NS1 inh: qHTS Assay for Inhibitors of Influenza NS1 Protein Function. actives 0.4% (n = 270,000). AID 2326, 2010. Potency, µM (highest dose often 46.1 µM); calls by dose curve; note: actives are rising curves; nearly all actives have a fitted effect of over 50% in size
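Growth recovery, yeast-based: influenza A NS1 expressed in S. cerevisiae causes slow growth, and suppressors are detected by OD600. The parent strain without NS1 is used as positive control.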
Giardia FBPA inh-1: qHTS Assay for Inhibitors of Fructose-1,6-bisphosphate Aldolase from Giardia Lamblia. actives 0.71% (n = 290,000). AID 2451, 2010. purified Giardia FBPA. Potency, µM (highest dose often 59.6 µM), hits mostly inhibitors. A8B2U2; note: nearly all actives have a fitted effect of over 55% in size
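40 nM FBPA preincubated 10 min at RT with compound (up to 57.5 uM final), then substrate plus GAPDH/TPI/NAD/arsenate coupling and diaphorase/resazurin added. Fluorescence read after 20 min at RT, 525/598 nm.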
Shiga inhibitor: A qHTS for Small Molecule Inhibitors of Shiga Toxin | Vero cells, Shiga toxin protein synthesis inhibition reporter | inhibition, % at 38.7 µM | actives 9.2% (n = 290,000); in the data active = inhibition mostly above about 28%, no sharp cut-off; inactive = mostly below about 43%
CHX counter-1: Cycloheximide Counterscreen for Small Molecule Inhibitors of Shiga Toxin; cell reporter, cycloheximide protein synthesis inhibition counterscreen; max response, %; actives 12% (n = 300,000); AID 2314, 2010; in the data active = max response mostly above about 13%, no sharp cut-off; inactive = mostly below about 14%; note: read at 38.3 µM for the half of the compounds with a filed dose
CHX counter-2: Cycloheximide Counterscreen for Small Molecule Inhibitors of Shiga Toxin (Confirmatory); shares compounds with Shiga inhibitor; Cycloheximide counterscreen, protein synthesis reporter, Shiga toxin assay; Potency, µM (series often up to 38.3 µM), most hits filed as activators; actives 3% (n = 510); calls by dose curve
NS1 inh valid: Assay for Inhibitors of Influenza NS1 Protein Function: Hit Validation; shares compounds with NS1 inh; influenza NS1 function cell assay, 15-point titration; activity change, negative = inhibition, % at 32.9 µM; 1,400 tested, under 10 active; calls by dose curve
PR8 titer: Assay for Inhibitors of Influenza NS1 Protein Function: Influenza virus replication assay in MDCK cells infected with virus A/PR/8/34; shares compounds with NS1 inh; MDCK infected influenza A/PR/8/34, virus titer TCID50; active compounds read low; virus titer (log TCID50), log10 TCID50 at 5 µM; actives 30% (n = 95); call rule not given here
Giardia growth: qHTS Assay for Inhibitors of Fructose-1,6-bisphosphate Aldolase from Giardia Lamblia: Giardia lamblia growth inhibition. shares compounds with Giardia FBPA inh-1. Giardia lamblia trophozoite growth inhibition. Potency, µM (titrated, usually from 57.5 µM), usual class: inhibitors. actives 5% (n = 1,500);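 note: trophozoites exposed to compound for 48 h at 37 °C; nearly all actives have a fitted effect of over 70% in size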
Mammal cell tox: qHTS Assay for Inhibitors of Fructose-1,6-bisphosphate Aldolase from Giardia Lamblia: Mammalian cellular toxicity. shares compounds with Giardia FBPA inh-1. mammalian cell viability counter-screen, qHTS. Potency, µM (highest dose often 57.5 µM), actives largely listed as inhibitors. actives 4% (n = 1,500). AID 2786, 2010;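 note: Chinese hamster ovary cells used as mammalian cytotoxicity surrogate; viability measured as cellular ATP by luminescence; compound exposure lasted 48 h before reading; nearly all actives have a fitted effect of over 60% in size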
Giardia FBPA inh-2: qHTS Assay for Inhibitors of Fructose-1,6-bisphosphate Aldolase from Giardia Lamblia: Primary screen confirmation; shares compounds with Giardia FBPA inh-1; purified Giardia aldolase enzyme activity, qHTS; Potency, µM (highest dose often 57.5 µM), most hits filed as inhibitors; actives 5% (n = 1,500); AID 2787, 2010; note: nearly all actives have a fitted effect of over 45% in size
Rabbit FBPA inh: qHTS Assay for Inhibitors of Fructose-1,6-bisphosphate Aldolase from Giardia Lamblia: Rabbit FBPA Selectivity | actives 4% (n = 1,500) | Potency, µM (titrated, usually from 57.5 µM), hits mostly inhibitors | Rabbit muscle FBPA enzyme inhibition, selectivity counter-screen | shares compounds with Giardia FBPA inh-1; note: nearly all actives have a fitted effect of over 60% in size
GAPDH coupling: qHTS Assay for Inhibitors of Fructose-1,6-bisphosphate Aldolase from Giardia Lamblia: Coupling assay counterscreen confirmation. Potency, µM (titrated, usually from 57.5 µM), actives largely listed as inhibitors. shares compounds with Giardia FBPA inh-1. GAPDH coupling enzyme counterscreen, biochemical, qHTS. actives 6% (n = 1,500); note: nearly all actives have a fitted effect of over 55% in size
Each line names hits and unclear results; the compound was inactive in the other large screens (follow-up assays come after a bar, where shown). Sampled rows, rich in hits. Any-hit rate of the full collection: about 14%. Unless noted, calls come from the whole dose curve; as a rule, active = well fitted curve in the direction sought with a large enough effect; inconclusive = small, poorly fitted or top-dose-only effect, or another doubt; inactive = no such curve, though single readings can be large; an effect the other way counts as inactive or inconclusive.

COc1ccc(Cl)cc1C(=O)NNC(=O)c1ccncc1	none (no result: Shiga inhibitor)
COc1ccc(NC(=O)C(=O)c2cn(CC(=O)N3CCCC3)c3ccccc23)cc1	none (no result: Giardia FBPA inh-1)
CCOC(=O)c1ccc(NC(=O)CSc2nnc(CCc3ccc(C)o3)n2-c2ccccc2)cc1	NS1 inh 1.4µM | NS1 inh valid inactive | PR8 titer inactive
COc1ccc(OCCCn2ccnc2)cc1	Giardia FBPA inh-1 inconclusive
O=C(NCc1ccc(F)cc1)C1CCCN1C(=O)Nc1cccc(F)c1 (centres undefined)	none (no result: Shiga inhibitor)
CCC(=O)[C@@]1(O)C(=O)N2C(=C3C(=O)OCCC31)N(Cc1ccccc1)C(C)=C(C(=O)OC)C2c1ccccc1 (some centres undefined)	none (no result: LmPK inh, NS1 inh, Shiga inhibitor, CHX counter-1)
CC(=O)OCc1c(C(F)(F)F)nn(C)c1Oc1ccccc1	none
COc1ccc(Cc2nc3ccc(C(=O)NC4CCOC4)cc3o2)cc1 (centres undefined)	none
Oc1ccc(C2C[C@H]3CC[C@@H]2C3)cc1O (some centres undefined)	LmPK inh inconclusive, Giardia FBPA inh-1 28µM, Shiga inhibitor 34 | CHX counter-2 inactive | Giardia growth inactive | Mammal cell tox inactive | Giardia FBPA inh-2 14µM | Rabbit FBPA inh 32µM | GAPDH coupling 32µM
COc1ccc(NC(=O)CO/N=C(\C)c2cccs2)cc1	none (no result: NS1 inh)
O=C(c1ccc(C(F)(F)F)cc1)N1CCC(=O)N(C(COCc2ccc(C(F)(F)F)cc2)Cc2ccccc2)CC1 (centres undefined)	NS1 inh inconclusive | NS1 inh valid inactive
Cc1ccc(NCc2cc3cc4c(cc3n(CC(=O)Nc3ccc(C)cc3)c2=O)OCCO4)cc1	none (no result: LmPK inh, NS1 inh, Giardia FBPA inh-1)
CC(C)c1ccc(C(O)(C(=O)O)c2ccc(C(C)C)cc2)cc1	none (no result: LmPK inh, Giardia FBPA inh-1, Shiga inhibitor, CHX counter-1)
CCCc1cc(=O)oc2cc(OCC(=O)N3CCC(C(=O)O)(c4ccccc4)CC3)ccc12	NS1 inh 11µM | NS1 inh valid inconclusive
Cc1nc(NC(=O)c2ccccc2)sc1-c1csc(Nc2ccc(Cl)cc2)n1	NS1 inh 5.01µM | NS1 inh valid inactive
CCOC(=O)N1CCN(C(=O)C2CCC(=O)N(CCCc3ccccc3)C2)CC1 (centres undefined)	none (no result: Giardia FBPA inh-1)
COc1ccc(NC(=O)Nc2cccs2)cc1OC	NS1 inh inconclusive | NS1 inh valid inactive
C[C@H]1c2cccc(O)c2C(O)=C2C(=O)[C@]3(O)C(O)=C(C(N)=O)C(=O)C(N(C)C)[C@@H]3[C@@H](O)C21 (some centres undefined)	NS1 inh 7.1µM, Giardia FBPA inh-1 inconclusive (no result: LmPK inh, Shiga inhibitor, CHX counter-1) | NS1 inh valid inactive
CN(C)c1ccccc1C(=O)c1ccccc1N(C)C	NS1 inh 8.9µM, Shiga inhibitor 86, CHX counter-1 28 | NS1 inh valid inactive
CN(C)S(=O)(=O)c1ccc(NC(=O)CSc2nc3ccccc3n2-c2ccccc2)cc1	NS1 inh 10µM | NS1 inh valid inactive
c1nc(N2CCNCC2)c2cc(-c3ccc4c(c3)OCO4)ccc2n1	none (no result: LmPK inh, NS1 inh, Shiga inhibitor, CHX counter-1)
COC(CNC(=O)c1ccc(Cn2c(=S)[nH]c3cc4c(cc3c2=O)OCO4)cc1)OC	LmPK inh inconclusive, NS1 inh 6.3µM | NS1 inh valid inactive
CC(=O)Nc1cccc(C(=O)N/N=C/c2cccnc2)c1	none
Cc1ccc(CSc2nnc(-c3ccccc3N)c(=O)[nH]2)cc1	NS1 inh 11µM, Giardia FBPA inh-1 inconclusive | NS1 inh valid inactive
COc1cc(/C=C2/C(=O)NC(=O)N(c3ccccc3)C2=O)ccc1O	NS1 inh inconclusive | NS1 inh valid inactive
COc1cc(OC)cc(C(=O)NNC(=O)c2cc3c(s2)CCCC3)c1	none
CC(C)N(C(=S)Nc1cccc(S(=O)(=O)N(C)C)c1)c1ccccc1	none
O=C(O)c1ccccc1C(=O)c1ccc(Cl)cc1	none
Cc1c(C(=O)OCC(=O)N2CC(C)OC(C)C2)oc2ccc(Br)cc12 (centres undefined)	NS1 inh 0.45µM | NS1 inh valid inconclusive
COc1ccc(C2NC(C(=O)O)Cc3c2[nH]c2ccccc32)cc1OC (centres undefined)	NS1 inh inconclusive | NS1 inh valid inactive
C(=N\N1CCN(Cc2cccc3ccccc23)CC1)/c1cccnc1	NS1 inh 10µM | NS1 inh valid inactive
O=C(O)CC(CC(=O)Nc1ccc(-n2ccc(C(F)(F)F)n2)cc1)c1ccccc1 (centres undefined)	NS1 inh inconclusive | NS1 inh valid inactive
O=C(O)C1CCN(C(=O)CSc2nc3ccccc3s2)CC1	none (no result: NS1 inh)
COc1ccccc1CNC(=O)c1cc(C(C)=O)c[nH]1	none
COc1c(Cl)cnn(-c2ccccc2)c1=O	none
OC(Cc1nc2ccccc2[nH]1)c1ccccc1Cl (centres undefined)	NS1 inh 0.282µM, Shiga inhibitor 107.5, CHX counter-1 48.8 | NS1 inh valid inactive

Bioassay records from PubChem BioAssay.
